PubChem BioAssay (NCATS)
Inconclusive results are not listed. A call without a number means that no potency is given here. Calls of active or inactive are those of the source. Unless noted, the call rests on the fitted dose curve; in most records, active means well fitted curve in either direction with a large enough effect (not every such curve was filed as active); inconclusive means small, poorly fitted or top-dose-only effect, or another doubt; inactive means flat fitted curve, though single readings scatter.

Assays:
[1] = AP1 Signaling Pathway (AID 357);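 further: ME-180 reporter cells stimulated with EGF at its EC50 level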
Summary of the method: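 Read-out was the 460nm/530nm emission ratio (excitation 405nm) after CCF4 loading for 2.5 hours at room temperature. Cells carried an AP-1-driven beta-lactamase reporter, were stimulated with EC50 EGF plus compound for 5 hours, and AC50 values came from titrations.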

[2] = target: Cytochrome P450 1A2 (Homo sapiens) (UniProt P05177); experiment: p450-cyp1a2 (AID 410; calls by dose curve; further: potency means the concentration at half of the fitted maximal effect)
Summary of the method: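 20nM CYP1A2, 100uM Luciferin-ME (=Km), 100mM KPO4; cpd 10 min RT; +NADPH regen, 60 min RT; stop/detect 20 min; luminescence. Normalized to furafylline 57 uM = full inhibition.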

[3] = target: Glucocorticoid receptor (Homo sapiens) (UniProt P04150); experiment: GR-EFC Redistribution (AID 451; calls by dose curve; further: potency means the concentration at half of the fitted maximal effect); details: CHO-K1 GR-EFC translocation, beta-gal luminescence, 2 h
Summary of the method: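 CHO-K1 cells expressing nuclear EA and GR-ED fragments of b-gal; compounds titrated up to 46 uM final, 2 h at 37 C. GR nuclear translocation read as complemented b-gal luminescence after 1 h RT detection.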

[4] = target: Mitogen-activated protein kinase 10 (Mus musculus) (UniProt Q61831); experiment: JNK3 AlphaScreen Assay (AID 530);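 further: kinase came from lysate of stimulated human HepG2 cells; signal reports phosphorylation of biotinylated GST-cJun 1-79 at Ser73 with 10 µM ATP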
Summary of the method: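 HepG2 lysate (IL-1b/TNFa pre-activated) + biotin-GST-cJun 1-79 + anti-pSer73 cJun; cpd titration, 15 min RT; ATP 10 uM start; Tris pH 7.6, MgCl2, DTT, vanadate; beads in EDTA buffer; AlphaScreen.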

[5] = target: 3',5'-cyclic-AMP phosphodiesterase 4B (Homo sapiens) (UniProt Q07343); experiment: qHTS Assay for Inhibitors of PDE-IV (AID 607; active means well fitted activation curve with a large enough effect in the main read-out, with a control signal flat, not every such curve was filed as active)
Summary of the method: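 Live HEK293 cells with a modified cyclic nucleotide-gated (CNG) channel report intracellular cAMP via membrane-potential dye fluorescence (ex 535/em 590 nm). Endogenous PDE-IV was targeted. Compounds were tested at up to 22.9 uM final; RO 20-1724 100 uM served as control.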

[6] = target: Cytochrome P450 3A4 (Homo sapiens) (UniProt P08684); experiment: qHTS Assay for Activators of Cytochrome P450 3A4 (AID 885; active means well fitted curve in the direction sought with a large enough effect; an effect the other way counts as inactive or inconclusive; further: nearly all actives have a fitted effect of over 65% in size)
Summary of the method: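 Using 20nM recombinant human CYP3A4 in potassium phosphate (200mM), substrate Luciferin-PPXE at 25uM, luminescent luciferin detection followed a 60-min RT NADPH reaction; data scaled to 57 uM ketoconazole.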

[7] = qHTS Assay for Lipid Storage Modulators (AID 1519; calls by dose curve); details: Drosophila S3 cells, BODIPY lipid droplet/cell ratio, laser cytometry, cells loaded with oleic acid; for activity change, negative = inhibition: at 57.5 µM (top of the series)
Summary of the method: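 Cells seeded at 5,000 per well were treated with compounds over a concentration series and loaded with oleic acid (400 uM, as added). Lipid droplet fluorescence (488 nm excitation, 500-530 nm channel) was read by laser-scanning cytometry and normalized to 20 uM Triacsin C.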

[8] = Primary qHTS for small molecule stabilizers of the endoplasmic reticulum resident proteome: Secreted ER Calcium Modulated Protein (SERCaMP) assay (AID 1508630; active means well fitted curve in the direction sought with a large enough effect; an effect the other way counts as inactive or inconclusive)
Summary of the method: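 The SH-SY5Y reporter protocol was run at 3 concentrations up to 38.3 uM (primary) or 11 concentrations (follow-up): 16 h compound, 100 nM thapsigargin for 4 h, then extracellular luciferase luminescence.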

[9] = target: Lysosomal acid glucosylceramidase (Homo sapiens) (UniProt P04062); experiment: Glucocerebrosidase-p2 (AID 348; in the data active means potency below about 10 µM; further: potency means the concentration at half of the fitted maximal effect); details: purified GBA, blue fluorogenic substrate, 40 min
Summary of the method: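 Normal human glucocerebrosidase (0.2 nM) with blue fluorogenic substrate (80 uM final) in citrate/phosphate pH 5.9 with 10mM sodium taurocholate, 0.01% tween-20; 40 min RT, NaOH/glycine stop; fluorescence Ex 365/Em 440; AC50 from a titration from 0.6 nM upwards.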

[10] = tested on: HIV-1 nucleocapsid protein NCp7 (binding to TG oligonucleotide); experiment: HIV Nucleocapsid (AID 346; call rule not given here;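 further: potency means the concentration at half of the fitted maximal effect; potency is for inhibitors that block NC binding and lower polarization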); details: HIV-1 NC / fluorescein-TGTGTGTG probe, fluorescence polarization
Summary of the method: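 Fluorescence polarization readout: labelled TG4xF oligo (10 nM) with 100 nM nucleocapsid protein, high-salt (250mM NaCl) Hepes pH 7.5 buffer containing zinc and fresh reducing agents. Compounds added by pin tool; incubation 1 hr, room temperature.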

[11] = Stat Signaling Pathway (AID 446);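 further: ME-180 cervical cancer cells given 40 pM IL-6 alongside compound; SIE-controlled beta-lactamase reporter measured as 460/530 nm FRET emission ratio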
Summary of the method: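 Overnight-plated ME-180 cells bearing a STAT Inducible Element beta-lactamase reporter; 5 h co-exposure to compound and 40 pM IL-6; values normalized to 300 pM IL-6 and 125 nM JAK inhibitor controls.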

[12] = NFAT Signaling Pathway (AID 444); details: Jurkat NFAT-bla M1, carbachol, beta-lactamase ratio, 5 h; at 7.69 µM (top of the series);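 further: carbachol stimulus at about its EC50 of 1 µM final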
Summary of the method: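 Jurkat cells with NFAT-driven β-lactamase reporter and co-expressed M1 receptor, stimulated with carbachol (final 1 uM, ~EC50), compound titration, 5 h at 37 °C. CCF4 loaded 1 h at RT; 460/530 nm ratio gave %activity and AC50.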

[13] = measured here: cell count channel max response
[14] = measured here: lipid channel max response

Glucocorticoid receptor (Homo sapiens), sequence (P04150 whole entry, looked up, the tested form may be a part): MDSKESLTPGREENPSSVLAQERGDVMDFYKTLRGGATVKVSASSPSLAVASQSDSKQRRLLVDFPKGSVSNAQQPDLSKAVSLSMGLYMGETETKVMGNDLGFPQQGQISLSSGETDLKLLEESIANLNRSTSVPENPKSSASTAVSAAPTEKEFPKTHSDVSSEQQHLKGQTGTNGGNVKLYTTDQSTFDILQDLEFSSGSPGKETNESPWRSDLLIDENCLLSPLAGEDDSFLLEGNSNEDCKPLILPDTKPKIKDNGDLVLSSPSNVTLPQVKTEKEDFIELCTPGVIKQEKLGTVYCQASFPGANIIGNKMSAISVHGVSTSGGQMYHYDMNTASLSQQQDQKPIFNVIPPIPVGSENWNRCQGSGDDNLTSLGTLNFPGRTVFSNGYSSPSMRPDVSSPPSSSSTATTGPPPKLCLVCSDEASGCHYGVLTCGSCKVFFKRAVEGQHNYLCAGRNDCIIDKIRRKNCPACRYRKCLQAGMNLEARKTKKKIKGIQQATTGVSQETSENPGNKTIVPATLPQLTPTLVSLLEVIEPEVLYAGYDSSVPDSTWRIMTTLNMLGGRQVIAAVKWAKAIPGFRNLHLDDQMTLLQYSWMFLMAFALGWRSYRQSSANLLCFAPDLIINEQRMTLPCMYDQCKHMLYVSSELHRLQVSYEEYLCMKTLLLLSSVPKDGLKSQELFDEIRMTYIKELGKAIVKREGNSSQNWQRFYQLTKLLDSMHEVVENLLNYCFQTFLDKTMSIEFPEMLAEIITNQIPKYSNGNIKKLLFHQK
Cytochrome P450 3A4 (Homo sapiens), sequence (P08684 whole entry, looked up): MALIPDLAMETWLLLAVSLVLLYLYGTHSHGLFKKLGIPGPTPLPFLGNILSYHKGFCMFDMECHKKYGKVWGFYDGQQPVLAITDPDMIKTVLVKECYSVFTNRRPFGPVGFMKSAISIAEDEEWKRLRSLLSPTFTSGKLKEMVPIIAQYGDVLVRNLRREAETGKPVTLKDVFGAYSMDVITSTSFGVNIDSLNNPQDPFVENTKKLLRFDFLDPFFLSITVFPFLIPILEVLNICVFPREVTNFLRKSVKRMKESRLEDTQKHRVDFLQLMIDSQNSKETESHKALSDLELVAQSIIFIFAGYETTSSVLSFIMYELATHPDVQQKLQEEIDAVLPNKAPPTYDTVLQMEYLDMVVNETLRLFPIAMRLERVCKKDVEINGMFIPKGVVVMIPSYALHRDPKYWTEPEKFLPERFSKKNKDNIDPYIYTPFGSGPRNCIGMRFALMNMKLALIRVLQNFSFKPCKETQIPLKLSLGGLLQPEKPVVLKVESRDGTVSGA
Lysosomal acid glucosylceramidase (Homo sapiens), sequence (P04062 whole entry, looked up): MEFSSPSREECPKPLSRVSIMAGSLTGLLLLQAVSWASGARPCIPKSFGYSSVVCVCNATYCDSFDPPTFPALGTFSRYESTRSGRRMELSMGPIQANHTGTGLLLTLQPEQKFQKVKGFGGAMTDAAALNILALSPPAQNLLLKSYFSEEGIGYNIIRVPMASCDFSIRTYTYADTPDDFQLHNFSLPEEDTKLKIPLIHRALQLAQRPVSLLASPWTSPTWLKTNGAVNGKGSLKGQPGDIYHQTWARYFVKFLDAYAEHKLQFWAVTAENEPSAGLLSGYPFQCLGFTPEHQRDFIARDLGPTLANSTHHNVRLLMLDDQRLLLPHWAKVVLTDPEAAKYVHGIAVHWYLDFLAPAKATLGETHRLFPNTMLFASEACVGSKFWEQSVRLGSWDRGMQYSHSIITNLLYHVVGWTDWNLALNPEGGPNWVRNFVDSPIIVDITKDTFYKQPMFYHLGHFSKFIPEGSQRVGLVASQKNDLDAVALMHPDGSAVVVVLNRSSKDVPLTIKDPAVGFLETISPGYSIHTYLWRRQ
Cytochrome P450 1A2 (Homo sapiens), sequence (P05177 whole entry, looked up): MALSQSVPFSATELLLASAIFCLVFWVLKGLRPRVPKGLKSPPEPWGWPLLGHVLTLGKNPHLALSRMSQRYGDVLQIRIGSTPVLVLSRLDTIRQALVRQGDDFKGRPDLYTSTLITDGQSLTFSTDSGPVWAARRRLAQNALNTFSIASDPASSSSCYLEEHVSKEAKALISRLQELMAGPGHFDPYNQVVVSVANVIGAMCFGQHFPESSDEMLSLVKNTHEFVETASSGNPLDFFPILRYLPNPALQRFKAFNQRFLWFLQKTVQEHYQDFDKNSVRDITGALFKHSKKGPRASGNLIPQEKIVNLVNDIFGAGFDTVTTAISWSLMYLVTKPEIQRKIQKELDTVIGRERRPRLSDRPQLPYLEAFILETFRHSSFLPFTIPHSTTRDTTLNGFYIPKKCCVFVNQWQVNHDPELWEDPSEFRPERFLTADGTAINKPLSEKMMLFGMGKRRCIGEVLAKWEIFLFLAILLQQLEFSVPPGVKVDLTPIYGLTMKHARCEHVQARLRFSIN
3',5'-cyclic-AMP phosphodiesterase 4B (Homo sapiens), sequence (Q07343 whole entry, looked up): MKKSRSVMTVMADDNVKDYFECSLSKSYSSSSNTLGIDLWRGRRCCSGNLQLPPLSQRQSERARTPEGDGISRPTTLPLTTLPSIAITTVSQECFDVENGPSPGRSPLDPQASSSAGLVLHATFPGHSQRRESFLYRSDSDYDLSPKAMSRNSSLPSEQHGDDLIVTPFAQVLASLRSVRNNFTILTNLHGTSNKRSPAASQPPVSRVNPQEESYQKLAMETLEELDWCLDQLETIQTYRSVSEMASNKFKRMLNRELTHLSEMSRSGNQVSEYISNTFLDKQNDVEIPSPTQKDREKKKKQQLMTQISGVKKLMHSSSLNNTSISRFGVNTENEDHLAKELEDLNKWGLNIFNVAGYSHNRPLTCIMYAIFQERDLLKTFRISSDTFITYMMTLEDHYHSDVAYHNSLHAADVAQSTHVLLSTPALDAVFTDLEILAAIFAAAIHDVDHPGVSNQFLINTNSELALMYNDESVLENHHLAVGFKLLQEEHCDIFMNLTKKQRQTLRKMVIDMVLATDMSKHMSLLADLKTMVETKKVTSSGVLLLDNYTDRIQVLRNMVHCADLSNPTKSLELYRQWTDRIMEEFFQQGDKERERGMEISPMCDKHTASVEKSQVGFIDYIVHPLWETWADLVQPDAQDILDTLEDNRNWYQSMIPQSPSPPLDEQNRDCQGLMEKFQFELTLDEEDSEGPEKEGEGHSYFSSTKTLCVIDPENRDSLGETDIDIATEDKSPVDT

Row | SMILES | outcome [1] | Potency [2] | Potency [3] | outcome [4] | Potency [5] | Potency [6] | activity change, negative = inhibition [7] | max response [7, 13] | max response [7, 14] | outcome [8] | Potency [9] | Potency [10] | outcome [11] | activity change, negative = inhibition [12]
1 | CC(C)CN1CCCC2(CCN(C(=O)c3ccncc3)CC2)C1 | inactive | 12.6 µM (active) | > 46 µM (inactive) | inactive | inactive | inactive | 5.13% (inactive) | 11.3% | 20.9% | inactive |  |  |  | 
2 | Cc1noc(C)c1C(=O)N1CCC2(CCCN(CC(C)C)C2)CC1 | inactive | inactive | > 46 µM (inactive) | inactive | inactive |  | 1.67% (inactive) | -5.22% | -1.22% | inactive | > 11.4 µM (inactive) |  |  | 
3 | O=C(Oc1ccccc1)N1CCC[C@@]2(CCN(Cc3cc(C(F)(F)F)cc(C(F)(F)F)c3)C2)C1 |  |  | > 46 µM (inactive) | inactive | inactive |  |  |  |  | inactive | > 11.4 µM (inactive) | > 20 µM (inactive) | inactive | 
4 | O=C(Nc1ccccc1)N1CC[C@@]2(CCCN(C(=O)Oc3ccccc3)C2)C1 | inactive | 15.8 µM (active) | > 46 µM (inactive) | inactive |  | inactive | 8.84% (inactive) | 9% | 23.4% | inactive |  |  | inactive | 1.93% (inactive)
5 | c1ccc(N2CC3(CCNCC3)C2)cc1 | inactive | inactive | > 46 µM (inactive) | inactive | inactive |  | 3.32% (inactive) | 11.6% | 20.7% | inactive | > 11.4 µM (inactive) |  | inactive | -5.86% (inactive)
6 | CN1CC[C@@]2(CCCN(C(=O)Oc3ccccc3)C2)C1 | inactive | inactive | > 46 µM (inactive) | inactive | inactive | inactive | 2.41% (inactive) | 16.8% | 22% | inactive |  |  | inactive | 0.664% (inactive)
7 | O=C(Nc1cccc(F)c1)N1CC[C@@]2(CCCN(C(=O)Oc3ccccc3)C2)C1 | inactive | 15.8 µM (active) | > 46 µM (inactive) | inactive |  | inactive | 7.1% (inactive) | 6.61% | 19.8% | inactive | > 11.4 µM (inactive) |  | inactive | -6.58% (inactive)
8 | c1cc(CN2CC3(CCNCC3)C2)ccn1 | inactive |  | > 46 µM (inactive) | inactive | inactive |  | 2.64% (inactive) | 6.79% | 9.29% | inactive | > 11.4 µM (inactive) |  | inactive | 
